Measured values published in PubChem BioAssay (NCATS).
Values without a mark were called inactive. Results filed as inconclusive are left out. Activity calls are given as the source filed them. Unless noted, calls come from the whole dose curve; as a rule, active = well fitted curve in either direction with a large enough effect (not every such curve was filed as active); inconclusive = small, poorly fitted or top-dose-only effect, or another doubt; inactive = flat fitted curve, though single readings scatter.

Assays:
[1] = biological target: Lysosomal acid glucosylceramidase (Homo sapiens) (UniProt P04062); assay: Glucocerebrosidase-p2 (AID 348; in the data active = potency below about 10 µM; note: potency is the fitted concentration of half-maximal effect); settings: purified GBA, blue fluorogenic substrate, 40 min
Summary of the method: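 Normal human glucocerebrosidase (0.2 nM) with blue fluorogenic substrate (80 uM final) in citrate/phosphate pH 5.9 with 10mM sodium taurocholate, 0.01% tween-20; 40 min RT, NaOH/glycine stop; fluorescence Ex 365/Em 440; AC50 from a titration from 0.6 nM upwards.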

[2] = AP1 Signaling Pathway (AID 357); settings: ME-180 AP-1-bla reporter, EGF-induced, beta-lactamase ratio, 5 h; at 7.69 µM (top of the series) unless noted;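 note: ME-180 reporter cells stimulated with EGF at its EC50 level; % is set by controls: 0 for no effect and ±100 for the full control effect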
Summary of the method: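 Modulation of EGF-driven AP-1 transcription was assessed with a beta-lactamase reporter in ME-180 cells. Compound and EC50 EGF were co-incubated 5 hours at 37 °C before 2.5-hour CCF4 loading at room temperature and dual-emission reading.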

[3] = NFAT Signaling Pathway (AID 444); settings: Jurkat NFAT-bla M1, carbachol, beta-lactamase ratio, 5 h; at 7.69 µM (top of the series) unless noted;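 note: carbachol stimulus at about its EC50 of 1 µM final; % is set by controls: 0 for no effect and ±100 for the full control effect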
Summary of the method: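 Read-out: CCF4 FRET ratio (460 nm/530 nm) after 1 h RT dye loading, used for %activity and AC50 from titration series. Cells: Jurkat NFAT-β-lactamase/M1 line, treated with compound plus 1 uM carbachol for 5 h, 37 °C.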

[4] = biological target: Glucocorticoid receptor (Homo sapiens) (UniProt P04150); assay: GR-EFC Redistribution (AID 451; calls by dose curve; note: potency is the fitted concentration of half-maximal effect); settings: CHO-K1 GR-EFC translocation, beta-gal luminescence, 2 h
Summary of the method: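 Translocation of GR-ED fusion to nuclear EA restores b-gal, read by luminescence after 1 h room-temperature detection. Engineered CHO-K1 biosensor cells, 1,000/well, exposed 2 h at 37 C to titrations up to 46 uM final.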

[5] = biological target: Mitogen-activated protein kinase 10 (Mus musculus) (UniProt Q61831); assay: JNK3 AlphaScreen Assay (AID 530); settings: JNK3 lysate, c-Jun phosphorylation; series mostly up to 57.1 µM;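 note: kinase came from lysate of stimulated human HepG2 cells; signal reports phosphorylation of biotinylated GST-cJun 1-79 at Ser73 with 10 µM ATP; % is set by controls: 0 for no effect and ±100 for the full control effect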
Summary of the method: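 Kinase buffer: 20 mM Tris-HCl pH 7.6, 10 mM MgCl2, 1 mM DTT, 0.1 mM Na3VO4, 0.01% Tween-20; ATP 10 uM. Substrate biotin-GST-cJun(1-79), enzyme from activated HepG2 lysates. Detection by Ser73 phospho-antibody AlphaScreen.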

[6] = biological target: 3',5'-cyclic-AMP phosphodiesterase 4B (Homo sapiens) (UniProt Q07343); assay: qHTS Assay for Inhibitors of PDE-IV (AID 607; active = well fitted activation curve with a large enough effect in the main read-out, with a control signal flat, not every such curve was filed as active; note: % of control where 0% means no effect); settings: HEK293 ACTOne CNG channel cells, membrane potential fluorescence; series mostly up to 22.9 µM
Summary of the method: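 Cell-based read-out of cAMP via a modified cyclic nucleotide-gated channel and membrane potential dye (535/590 nm) in HEK293 cells expressing PDE4 endogenously. Compounds tested up to 22.9 uM final; 100 uM RO 20-1724 reference.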

[7] = Primary qHTS for small molecule stabilizers of the endoplasmic reticulum resident proteome: Secreted ER Calcium Modulated Protein (SERCaMP) assay (AID 1508630; active = well fitted curve in the direction sought with a large enough effect; an effect the other way counts as inactive or inconclusive; note: % is set by controls: 0 for no effect and ±100 for the full control effect); settings: SH-SY5Y GLuc-SERCaMP (Gaussia luciferase released on ER calcium loss) secretion, thapsigargin, luminescence; series mostly up to 38.4 µM
Summary of the method: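 The SH-SY5Y reporter protocol was run at 3 concentrations up to 38.3 uM (primary) or 11 concentrations (follow-up): 16 h compound, 100 nM thapsigargin for 4 h, then extracellular luciferase luminescence.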

[8] = Stat Signaling Pathway (AID 446); settings: ME-180 (cervical carcinoma) SIE beta-lactamase reporter, IL-6 stimulated, 5 h; at 7.69 µM (top of the series) unless noted
Summary of the method: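 FRET read-out (405 nm excitation, 460/530 nm emission) of a beta-lactamase reporter under a STAT-inducible element in ME-180 cervical carcinoma cells. Cells with compound receive 40 pM IL-6 for 5 h. Values are normalised to AC90 stimulation and AC90 JAK-inhibitor controls.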

[9] = biological target: Cytochrome P450 3A4 (Homo sapiens) (UniProt P08684); assay: qHTS Assay for Activators of Cytochrome P450 3A4 (AID 885; active = well fitted curve in the direction sought with a large enough effect; an effect the other way counts as inactive or inconclusive; note: nearly all actives have a fitted effect of over 65% in size); settings: recombinant CYP3A4, Luciferin-PPXE luminescence, 60 min; series mostly up to 57.1 µM
Summary of the method: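 Luminescent readout of luciferin formed from 25 uM Luciferin-PPXE (KM level) by 20 nM CYP3A4 in 200 mM KPO4, with 60 min NADPH-driven reaction at room temperature after 10 min compound exposure. Ketoconazole (57 uM) defined 100% inhibition.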

[10] = biological target: Glucocorticoid receptor (Homo sapiens) (UniProt P04150); assay: GR-GFP Redistribution (AID 450;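 active = compounds whose dose series gives a full or clear partial fitted curve of increased nuclear translocation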; note: potency is the fitted concentration of half-maximal effect); settings: U2OS GR-GFP nuclear translocation, laser cytometry, 2 h
[11] = Confirmation and Secondary Assay for Modulators of Hemoglobin Beta Chain Splicing at IVS2 654 locus (AID 910; active = well fitted curve in the direction sought with a large enough effect; an effect the other way counts as inactive or inconclusive;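 note: HeLa cells stably carrying EGFP split by mutant beta-globin IVS2-654 intron; per-well total GFP intensity by laser scanning cytometry after 2-day treatment; % of control where 0% means no effect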); settings: HeLa EGFP-654 splicing reporter, GFP fluorescence, 48 h; series mostly up to 38.3 µM
Summary of the method: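 Readout: per-well total peak green fluorescence (488 nm ex, 500–520 nm em) from objects 5–250 µm, reflecting correct splicing of an EGFP-654 reporter. Compounds were applied for 2 days at 37 °C to overnight-plated HeLa EGFP-654 cells; controls were DMSO and 500 nM IVS2-654 PNA.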

[12] = Confirmation and Secondary Assay for Modulators of Hemoglobin Beta Chain Splicing at IVS2 705 locus (AID 930; active = well fitted curve in the direction sought with a large enough effect; an effect the other way counts as inactive or inconclusive;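 note: HeLa cells stably expressing the EGFP-705 splicing reporter; GFP fluorescence per well restored by corrected splicing of the IVS2-705 intron in EGFP; % of control where 0% means no effect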); settings: HeLa EGFP-705 splicing reporter, GFP fluorescence, 48 h; series mostly up to 38.3 µM
Summary of the method: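 Per-well GFP, captured at 1 x 8 µm resolution with 488 nm excitation, served as the read-out for HeLa EGFP-705 cells incubated 2 days with test compound versus DMSO.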

[13] = biological target: Ubiquitin carboxyl-terminal hydrolase 1 (Homo sapiens) (UniProt O94782); assay: Inhibitors of USP1/UAF1: Pilot qHTS (AID 504865; active = well fitted curve in the direction sought with a large enough effect; an effect the other way counts as inactive or inconclusive;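 note: rhodamine fluorescence freed from ubiquitin-rhodamine substrate followed over time; top concentration of the series differs between compounds; % is set by controls: 0 for no effect and ±100 for the full control effect; nearly all actives have a fitted effect of over 35% in size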); settings: purified USP1/UAF1, Ub-rhodamine cleavage fluorescence; series mostly up to 54.9 µM
Summary of the method: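 USP1/UAF1 complex at 1 nM preincubated 15 min at room temperature with compound, then Ub-Rho substrate added at 150 nM final. Fluorescence (480/540 nm) read kinetically in 50 mM HEPES pH 7.8, 0.5 mM EDTA, 1 mM TCEP, 0.1 mg/ml BSA, 0.01% Tween-20.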

[14] = biological target: Cytochrome P450 1A2 (Homo sapiens) (UniProt P05177); assay: p450-cyp1a2 (AID 410; calls by dose curve; note: potency is the fitted concentration of half-maximal effect); settings: recombinant CYP1A2, luciferin-ME demethylation, luminescence; series mostly up to 57 µM
Summary of the method: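 20nM CYP1A2, 100uM Luciferin-ME (=Km), 100mM KPO4; cpd 10 min RT; +NADPH regen, 60 min RT; stop/detect 20 min; luminescence. Normalized to furafylline 57 uM = full inhibition.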

[15] = biological target: Cytochrome P450 3A4 (Homo sapiens) (UniProt P08684); assay: qHTS Assay for Inhibitors and Substrates of Cytochrome P450 3A4 (AID 884; active = well fitted curve in the direction sought with a large enough effect; an effect the other way counts as inactive or inconclusive; note: potency is the fitted concentration of half-maximal effect; nearly all actives have a fitted effect of over 50% in size); settings: recombinant CYP3A4, Luciferin-PPXE luminescence; series mostly up to 57.1 µM
Summary of the method: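 Luminescent readout of luciferin produced by CYP3A4 (20 nM) dealkylation of Luciferin-PPXE, 25 uM (its KM). NADPH-driven reaction ran 60 min at RT after 10 min compound preincubation; data scaled to 57 uM ketoconazole as 100% inhibition.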

Sequence of Glucocorticoid receptor (Homo sapiens) (P04150 whole entry, looked up, the tested form may be a part): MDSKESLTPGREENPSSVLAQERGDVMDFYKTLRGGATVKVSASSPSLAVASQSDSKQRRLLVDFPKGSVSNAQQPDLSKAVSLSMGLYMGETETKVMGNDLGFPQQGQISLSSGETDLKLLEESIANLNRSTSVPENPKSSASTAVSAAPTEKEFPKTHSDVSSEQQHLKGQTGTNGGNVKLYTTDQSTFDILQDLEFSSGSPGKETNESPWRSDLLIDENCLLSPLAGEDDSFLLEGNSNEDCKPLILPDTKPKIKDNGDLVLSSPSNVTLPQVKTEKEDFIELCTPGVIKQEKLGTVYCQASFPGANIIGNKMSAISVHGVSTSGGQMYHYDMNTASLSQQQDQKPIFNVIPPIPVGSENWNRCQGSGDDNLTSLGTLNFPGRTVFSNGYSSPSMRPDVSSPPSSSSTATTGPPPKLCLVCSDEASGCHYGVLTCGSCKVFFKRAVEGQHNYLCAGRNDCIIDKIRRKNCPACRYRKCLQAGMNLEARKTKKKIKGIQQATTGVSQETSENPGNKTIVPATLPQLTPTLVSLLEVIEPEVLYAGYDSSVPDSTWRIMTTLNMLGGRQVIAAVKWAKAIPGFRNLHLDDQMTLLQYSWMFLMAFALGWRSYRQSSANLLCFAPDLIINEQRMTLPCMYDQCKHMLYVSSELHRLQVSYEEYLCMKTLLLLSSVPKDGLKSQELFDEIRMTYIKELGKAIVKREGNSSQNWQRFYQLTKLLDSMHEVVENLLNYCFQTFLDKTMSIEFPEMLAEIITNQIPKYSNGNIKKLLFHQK
Sequence of Cytochrome P450 3A4 (Homo sapiens) (P08684 whole entry, looked up): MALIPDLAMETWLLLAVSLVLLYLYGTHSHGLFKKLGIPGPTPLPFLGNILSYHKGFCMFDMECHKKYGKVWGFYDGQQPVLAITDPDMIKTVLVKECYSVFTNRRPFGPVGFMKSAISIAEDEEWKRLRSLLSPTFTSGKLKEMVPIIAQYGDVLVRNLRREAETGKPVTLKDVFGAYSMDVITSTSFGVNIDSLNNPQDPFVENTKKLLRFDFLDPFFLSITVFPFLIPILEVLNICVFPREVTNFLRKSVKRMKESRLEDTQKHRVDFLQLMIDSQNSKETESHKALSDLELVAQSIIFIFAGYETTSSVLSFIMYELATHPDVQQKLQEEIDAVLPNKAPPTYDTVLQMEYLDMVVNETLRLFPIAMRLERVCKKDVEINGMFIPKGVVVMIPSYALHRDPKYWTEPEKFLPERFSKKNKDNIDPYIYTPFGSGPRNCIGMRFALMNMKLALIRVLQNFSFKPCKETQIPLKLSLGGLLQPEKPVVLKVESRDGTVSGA
Sequence of Lysosomal acid glucosylceramidase (Homo sapiens) (P04062 whole entry, looked up): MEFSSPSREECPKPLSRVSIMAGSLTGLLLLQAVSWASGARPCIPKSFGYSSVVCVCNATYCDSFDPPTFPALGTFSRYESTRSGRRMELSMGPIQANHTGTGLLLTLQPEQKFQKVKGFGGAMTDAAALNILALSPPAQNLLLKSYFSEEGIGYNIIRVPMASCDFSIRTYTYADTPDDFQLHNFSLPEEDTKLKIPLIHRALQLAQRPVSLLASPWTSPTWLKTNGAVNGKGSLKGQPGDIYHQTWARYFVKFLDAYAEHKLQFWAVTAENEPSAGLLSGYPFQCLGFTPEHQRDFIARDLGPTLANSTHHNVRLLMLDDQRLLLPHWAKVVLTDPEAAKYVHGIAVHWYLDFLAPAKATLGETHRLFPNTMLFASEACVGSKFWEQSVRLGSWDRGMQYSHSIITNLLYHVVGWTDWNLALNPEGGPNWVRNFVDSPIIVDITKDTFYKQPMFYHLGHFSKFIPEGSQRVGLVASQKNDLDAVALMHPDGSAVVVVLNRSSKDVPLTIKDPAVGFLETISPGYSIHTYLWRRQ
Sequence of 3',5'-cyclic-AMP phosphodiesterase 4B (Homo sapiens) (Q07343 whole entry, looked up): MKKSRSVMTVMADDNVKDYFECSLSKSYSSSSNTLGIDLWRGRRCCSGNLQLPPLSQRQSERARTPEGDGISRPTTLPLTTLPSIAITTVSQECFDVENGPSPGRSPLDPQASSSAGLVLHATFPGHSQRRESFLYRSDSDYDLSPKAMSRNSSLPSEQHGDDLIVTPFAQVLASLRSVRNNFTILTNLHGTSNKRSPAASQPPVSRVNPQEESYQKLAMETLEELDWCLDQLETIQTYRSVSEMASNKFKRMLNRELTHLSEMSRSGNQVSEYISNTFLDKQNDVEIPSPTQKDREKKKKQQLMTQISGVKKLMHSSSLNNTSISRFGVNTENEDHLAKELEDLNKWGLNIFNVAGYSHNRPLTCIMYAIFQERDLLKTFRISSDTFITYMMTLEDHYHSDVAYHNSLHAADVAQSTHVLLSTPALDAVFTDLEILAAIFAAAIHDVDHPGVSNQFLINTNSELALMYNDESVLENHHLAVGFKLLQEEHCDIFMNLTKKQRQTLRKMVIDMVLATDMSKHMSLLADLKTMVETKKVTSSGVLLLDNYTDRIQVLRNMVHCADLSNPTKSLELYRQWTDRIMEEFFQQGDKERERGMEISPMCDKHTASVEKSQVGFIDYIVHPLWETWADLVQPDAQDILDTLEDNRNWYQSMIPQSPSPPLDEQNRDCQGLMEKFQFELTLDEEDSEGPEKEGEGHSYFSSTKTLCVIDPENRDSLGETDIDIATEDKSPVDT
Sequence of Cytochrome P450 1A2 (Homo sapiens) (P05177 whole entry, looked up): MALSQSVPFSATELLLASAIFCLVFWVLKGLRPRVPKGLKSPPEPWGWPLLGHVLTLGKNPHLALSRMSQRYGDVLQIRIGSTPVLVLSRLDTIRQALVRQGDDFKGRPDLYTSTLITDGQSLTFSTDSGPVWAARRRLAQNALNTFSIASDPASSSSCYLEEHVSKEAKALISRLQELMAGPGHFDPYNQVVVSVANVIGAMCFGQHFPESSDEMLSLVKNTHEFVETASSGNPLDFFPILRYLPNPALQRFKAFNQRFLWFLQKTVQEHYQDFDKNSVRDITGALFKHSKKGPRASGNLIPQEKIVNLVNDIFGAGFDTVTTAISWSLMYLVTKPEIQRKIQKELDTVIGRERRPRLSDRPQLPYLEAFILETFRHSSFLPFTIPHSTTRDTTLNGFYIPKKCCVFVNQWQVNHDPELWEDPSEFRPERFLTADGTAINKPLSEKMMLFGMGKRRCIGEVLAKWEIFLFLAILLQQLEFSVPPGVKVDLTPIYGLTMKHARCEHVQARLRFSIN
Sequence of Ubiquitin carboxyl-terminal hydrolase 1 (Homo sapiens) (O94782 whole entry, looked up): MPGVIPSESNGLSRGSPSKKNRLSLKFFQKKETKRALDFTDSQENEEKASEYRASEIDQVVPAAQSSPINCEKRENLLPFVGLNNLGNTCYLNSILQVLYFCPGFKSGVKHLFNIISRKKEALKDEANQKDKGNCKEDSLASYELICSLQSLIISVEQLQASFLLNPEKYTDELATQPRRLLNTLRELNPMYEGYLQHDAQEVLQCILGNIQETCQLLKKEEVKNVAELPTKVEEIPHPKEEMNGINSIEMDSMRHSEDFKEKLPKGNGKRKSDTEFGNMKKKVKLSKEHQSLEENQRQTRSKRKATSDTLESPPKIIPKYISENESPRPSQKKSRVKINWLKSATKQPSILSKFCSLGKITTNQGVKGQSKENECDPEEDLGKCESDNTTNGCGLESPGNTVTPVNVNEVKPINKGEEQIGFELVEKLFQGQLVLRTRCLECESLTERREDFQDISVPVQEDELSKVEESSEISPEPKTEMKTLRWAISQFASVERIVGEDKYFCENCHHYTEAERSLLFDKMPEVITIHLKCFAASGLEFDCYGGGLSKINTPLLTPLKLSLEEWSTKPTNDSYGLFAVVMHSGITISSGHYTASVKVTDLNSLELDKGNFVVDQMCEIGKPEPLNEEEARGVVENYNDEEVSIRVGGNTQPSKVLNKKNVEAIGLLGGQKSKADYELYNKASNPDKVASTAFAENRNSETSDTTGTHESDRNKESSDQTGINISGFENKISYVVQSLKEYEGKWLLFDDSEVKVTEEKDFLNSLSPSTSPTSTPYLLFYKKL

SMILES	Potency [1]	activity change, negative = inhibition [2]	activity change, negative = inhibition [3]	Potency [4]	Potency [5]	Potency [6]	outcome [7]	activity, negative = inhibition [8]	Potency [9]	Potency [10]	Potency [11]	outcome [12]	Potency [13]	Potency [14]	Potency [15]
N#Cc1cccc(NC(=O)N2CC3(CCN(C(=O)c4cnccn4)CC3)C2)c1	> 11.4 µM	-10.3%	14.6%	> 46 µM	inactive	inactive	inactive	–	–	–	–	–	–	–	–
O=C(Nc1ccccc1)N1CCCC2(CCN(C(=O)c3csnn3)CC2)C1	> 11.4 µM	-9.89%	-7.97%	> 46 µM	inactive	inactive	inactive	-7.07%	inactive	–	–	–	–	–	–
O=C(c1csnn1)N1CCC2(CCCN(c3ccccn3)C2)CC1	> 11.4 µM	-4.82%	–	> 46 µM	inactive	inactive	inactive	9.35%	–	–	–	–	–	–	–
N#CCCn1c(=O)cnc2cnc(Nc3ccccc3)nc21	> 11.4 µM	-26.6%	-3.19%	> 46 µM	inactive	–	inactive	–	–	> 9.22 µM	–	–	–	–	–
COCC(=O)N1CCC[C@@]2(CCN(Cc3nccs3)C2)C1	> 11.4 µM	-2.92%	0.146%	> 46 µM	inactive	inactive	inactive	4.7%	inactive	–	–	–	–	–	–
O=C(c1ccncc1)N1CCC2(CCN(Cc3cc(C(F)(F)F)cc(C(F)(F)F)c3)CC2)CC1	> 11.4 µM	2.71%	–	> 46 µM	inactive	inactive	inactive	-0.397%	–	–	–	–	–	–	–
COc1ccc(C(=O)N2CCC3(CCCN(c4ccc(-c5ccccc5)cc4)C3)CC2)cc1	> 11.4 µM	-8.58%	–	> 46 µM	inactive	inactive	inactive	0.229%	–	–	–	–	–	–	–
O=S(=O)(c1ccccc1)N1CCC2(CCCN(Cc3ccccc3)C2)CC1	> 11.4 µM	10.9%	–	> 46 µM	inactive	inactive	inactive	5.57%	–	–	–	–	–	–	–
N#Cc1ccc(CN2CCCC3(CCN(C(=O)c4cnccn4)CC3)C2)cc1	> 11.4 µM	-6.06%	–	> 46 µM	inactive	inactive	inactive	-1.62%	–	–	–	–	–	–	–
Cc1noc(C)c1C(=O)N1CCC2(CCCN(c3ccccn3)C2)CC1	> 11.4 µM	-4.45%	-10.8%	> 46 µM	inactive	inactive	inactive	-8.83%	inactive	–	–	–	–	–	–
O=C(c1ccncc1)N1CCC[C@@]2(CCN(Cc3cc(C(F)(F)F)cc(C(F)(F)F)c3)C2)C1	> 11.4 µM	8.67%	–	> 46 µM	inactive	inactive	inactive	-0.599%	–	–	–	–	–	–	–
CN(C)Cc1ccccc1-c1cncnc1Nc1ccc(F)cc1	> 11.4 µM	18.9%	–	> 46 µM	inactive	inactive	inactive	15.8%	–	> 46 µM	inactive	inactive	inactive	–	–
N#CCCn1c(=O)c(-c2cccs2)nc2cnc(Oc3ccccc3)nc21	> 11.4 µM	9.42%	15.6%	> 46 µM	inactive	inactive	inactive	–	–	> 9.22 µM	–	–	–	–	–
O=C(c1cnccn1)N1CCC2(CC1)CCN(c1cccc(-c3ccccc3)c1)CC2	> 11.4 µM	-9.46%	–	> 46 µM	–	–	inactive	-13.7%	–	–	–	–	–	–	–
COc1cccc(Nc2ncc3nc(CCc4ccccc4)c(=O)n(C4CC4)c3n2)c1	> 11.4 µM	–	–	> 46 µM	inactive	–	inactive	-19.3%	inactive	> 9.22 µM	–	–	–	5.01 µM (active)	–
COc1cccc(Nc2ncc3nc(-c4ccc(Cl)cc4)c(=O)n(CCC#N)c3n2)c1	> 11.4 µM	–	–	> 46 µM	inactive	inactive	inactive	-26.2%	inactive	> 9.22 µM	–	–	–	5.01 µM (active)	–
COc1ccc(C(=O)N2CCC3(CC2)CCN(c2cccc(-c4ccccc4)c2)CC3)cc1	> 11.4 µM	10.6%	–	> 46 µM	inactive	inactive	inactive	-19%	–	–	–	–	–	–	–
O=C(c1cccc(F)c1)N1CCC[C@@]2(CCN(Cc3ccncc3)C2)C1	> 11.4 µM	-12%	–	> 46 µM	inactive	inactive	inactive	-0.901%	inactive	–	–	–	–	–	3.16 µM (active)
